{"source": "PubChem BioAssay (Tox21)", "note": "Active and inactive are the calls of the source. Calls follow the shape of the dose curve; as a rule, active = well fitted curve in the direction sought with a large enough effect in the repeat runs; inconclusive = weak or mixed curves; inactive = flat fitted curve, though single readings scatter."}
{"assay": "qHTS assay to test for compound auto fluorescence at 535 nm (green) in HEK293 cell free culture (AID 720682)", "conditions": "cell-free medium, green autofluorescence 485/535 nm; series mostly up to 91.3 µM", "outline": "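Using fluorescein as calibrant, autofluorescence was quantified at 485/535 nm in cell-free DMEM containing 10% FBS after pintool addition of compound or vehicle.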"}
{"smiles": "COC(=O)NC(=S)Nc1ccccc1NC(=S)NC(=O)OC", "outcome": "inactive"}
{"smiles": "CCCCCOC(=O)c1ccccc1C(=O)OCCCCC", "outcome": "inactive"}
{"smiles": "CC(C)OC(=O)Nc1ccccc1", "outcome": "inactive"}
{"smiles": "C#CC(C)(C)NC(=O)c1cc(Cl)cc(Cl)c1", "outcome": "inactive"}
{"smiles": "CC(C)C1(C)N=C(c2nc3ccccc3cc2C(=O)O)NC1=O", "note": "(stereo not given)", "outcome": "inactive"}
{"smiles": "Clc1ccc(Cl)cc1", "outcome": "inactive"}
{"smiles": "C=C(C)CCl", "outcome": "inactive"}
{"smiles": "CC(C)(Cl)Cl", "outcome": "inactive"}
{"smiles": "O=S(=O)(c1ccc(O)cc1)c1ccc(O)cc1", "outcome": "inactive"}
{"smiles": "Oc1ccccc1Cl", "outcome": "inactive"}
{"smiles": "O=NN1CCCCCCC1", "outcome": "inactive"}
{"smiles": "Cc1cc(-c2cc(C)c(N)c(C)c2)cc(C)c1N", "outcome": "inactive"}
{"smiles": "CN(C)N=O", "outcome": "inactive"}
{"smiles": "CCCC1COC(Cn2cncn2)(c2ccc(Cl)cc2Cl)O1", "note": "(stereo not given)", "outcome": "inactive"}
{"smiles": "BrCCBr", "outcome": "inactive"}
{"smiles": "Nc1ccc(Cc2ccc(N)cc2)cc1", "outcome": "inactive"}
{"smiles": "CCCCCCCCCCCC#N", "outcome": "inactive"}
{"smiles": "COP(N)(=O)SC", "note": "(stereo not given)", "outcome": "inactive"}
{"smiles": "CCC12COCN1COC2", "outcome": "inactive"}
{"smiles": "O=[N+]([O-])c1ccc([As](=O)(O)O)cc1", "outcome": "inactive"}
{"smiles": "CC(C)(C)C(O)(CCc1ccc(Cl)cc1)Cn1cncn1", "note": "(stereo not given)", "outcome": "inactive"}
{"smiles": "O=C(O)c1ccccn1", "outcome": "inactive"}
{"smiles": "Cn1cc(-c2ccccc2)c(=O)c(-c2cccc(C(F)(F)F)c2)c1", "outcome": "inactive"}
{"smiles": "CC(NC(C)(C)C)C(=O)c1cccc(Cl)c1", "note": "(stereo not given)", "outcome": "inactive"}
{"smiles": "CN=C=S", "outcome": "inactive"}
{"smiles": "CCN(CC)c1ccccc1", "outcome": "inactive"}
{"smiles": "c1cc2c3c(cccc3c1)CC2", "outcome": "inactive"}
{"smiles": "CCC[N+](=O)[O-]", "outcome": "inactive"}
{"smiles": "CCOP(=S)(OCC)SCCSCC", "outcome": "inactive"}
{"smiles": "CCN(CC)CCO", "outcome": "inactive"}
{"smiles": "CCCN(CCC)N=O", "outcome": "inactive"}
{"smiles": "c1ccc(OP(Oc2ccccc2)Oc2ccccc2)cc1", "outcome": "inactive"}
{"smiles": "c1ccc(-c2ccccc2)cc1", "outcome": "inactive"}
{"smiles": "Nc1ccccc1C(=O)O", "outcome": "inactive"}
{"smiles": "CCOP(OCC)OCC", "outcome": "inactive"}
{"smiles": "ClCc1cccnc1", "outcome": "inactive"}
{"smiles": "NCC(O)c1ccc(O)cc1", "note": "(stereo not given)", "outcome": "inactive"}
{"assay": "qHTS assay to test for compound auto fluorescence at 590 nm (red) in HEK293 cell free culture (AID 720683)", "conditions": "cell-free medium autofluorescence, Ex540/Em590 red; series mostly up to 91.3 µM", "outline": "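Tox21 10K library compounds were pinned into cell-free DMEM with 10% FBS and fluorescence was read at excitation 540 nm. Activity is expressed as Rose Bengal sodium equivalency.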"}
{"smiles": "CCCCCOC(=O)c1ccccc1C(=O)OCCCCC", "outcome": "inactive"}
{"smiles": "CC(C)OC(=O)Nc1ccccc1", "outcome": "inactive"}
{"smiles": "CC(C)C1(C)N=C(c2nc3ccccc3cc2C(=O)O)NC1=O", "note": "(stereo not given)", "outcome": "inactive"}
{"smiles": "Oc1ccccc1Cl", "outcome": "inactive"}
{"smiles": "O=NN1CCCCCCC1", "outcome": "inactive"}
{"smiles": "Cc1cc(-c2cc(C)c(N)c(C)c2)cc(C)c1N", "outcome": "inactive"}
{"smiles": "CCCC1COC(Cn2cncn2)(c2ccc(Cl)cc2Cl)O1", "note": "(stereo not given)", "outcome": "inactive"}
{"smiles": "Nc1ccc(Cc2ccc(N)cc2)cc1", "outcome": "inactive"}
{"smiles": "COP(N)(=O)SC", "note": "(stereo not given)", "outcome": "inactive"}
{"smiles": "CCC12COCN1COC2", "outcome": "inactive"}
{"smiles": "CC(C)(C)C(O)(CCc1ccc(Cl)cc1)Cn1cncn1", "note": "(stereo not given)", "outcome": "inactive"}
{"smiles": "O=C(O)c1ccccn1", "outcome": "inactive"}
{"smiles": "CC(NC(C)(C)C)C(=O)c1cccc(Cl)c1", "note": "(stereo not given)", "outcome": "inactive"}
{"smiles": "c1cc2c3c(cccc3c1)CC2", "outcome": "inactive"}
{"smiles": "CCC[N+](=O)[O-]", "outcome": "inactive"}
{"smiles": "CCN(CC)CCO", "outcome": "inactive"}
{"smiles": "CCCN(CCC)N=O", "outcome": "inactive"}
{"smiles": "c1ccc(-c2ccccc2)cc1", "outcome": "inactive"}
{"smiles": "Nc1ccccc1C(=O)O", "outcome": "inactive"}
{"smiles": "CCOP(OCC)OCC", "outcome": "inactive"}
{"smiles": "ClCc1cccnc1", "outcome": "inactive"}
{"smiles": "NCC(O)c1ccc(O)cc1", "note": "(stereo not given)", "outcome": "inactive"}
{"assay": "qHTS assay to test for compound auto fluorescence at 590 nm (red) in HepG2 cell free culture (AID 720684)", "conditions": "cell-free medium autofluorescence, red 540/590 nm; series mostly up to 91.3 µM", "outline": "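Measured in medium alone (MEM containing 10% FBS) following pintool addition of compound; emission at 590 nm with 540 nm excitation, referenced to Rose Bengal sodium.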"}
{"smiles": "COC(=O)NC(=S)Nc1ccccc1NC(=S)NC(=O)OC", "outcome": "inactive"}
{"smiles": "CCCCCOC(=O)c1ccccc1C(=O)OCCCCC", "outcome": "inactive"}
{"smiles": "C#CC(C)(C)NC(=O)c1cc(Cl)cc(Cl)c1", "outcome": "inactive"}
{"smiles": "CC(C)C1(C)N=C(c2nc3ccccc3cc2C(=O)O)NC1=O", "note": "(stereo not given)", "outcome": "inactive"}
{"smiles": "C=C(C)CCl", "outcome": "inactive"}
{"smiles": "CC(C)(Cl)Cl", "outcome": "inactive"}
{"smiles": "O=S(=O)(c1ccc(O)cc1)c1ccc(O)cc1", "outcome": "inactive"}
{"smiles": "O=NN1CCCCCCC1", "outcome": "inactive"}
{"smiles": "CN(C)N=O", "outcome": "inactive"}
{"smiles": "CCCC1COC(Cn2cncn2)(c2ccc(Cl)cc2Cl)O1", "note": "(stereo not given)", "outcome": "inactive"}
{"smiles": "BrCCBr", "outcome": "inactive"}
{"smiles": "CCC12COCN1COC2", "outcome": "inactive"}
{"smiles": "O=[N+]([O-])c1ccc([As](=O)(O)O)cc1", "outcome": "inactive"}
{"smiles": "CC(C)(C)C(O)(CCc1ccc(Cl)cc1)Cn1cncn1", "note": "(stereo not given)", "outcome": "inactive"}
{"smiles": "CC(NC(C)(C)C)C(=O)c1cccc(Cl)c1", "note": "(stereo not given)", "outcome": "inactive"}
{"smiles": "CN=C=S", "outcome": "inactive"}
{"smiles": "c1cc2c3c(cccc3c1)CC2", "outcome": "inactive"}
{"smiles": "CCC[N+](=O)[O-]", "outcome": "inactive"}
{"smiles": "CCOP(=S)(OCC)SCCSCC", "outcome": "inactive"}
{"smiles": "CCN(CC)CCO", "outcome": "inactive"}
{"smiles": "c1ccc(OP(Oc2ccccc2)Oc2ccccc2)cc1", "outcome": "inactive"}
{"smiles": "c1ccc(-c2ccccc2)cc1", "outcome": "inactive"}
{"smiles": "Nc1ccccc1C(=O)O", "outcome": "inactive"}
{"smiles": "NCC(O)c1ccc(O)cc1", "note": "(stereo not given)", "outcome": "inactive"}
{"assay": "qHTS assay to test for compound auto fluorescence at 460 nm (blue) in HepG2 cell free culture (AID 720685)", "conditions": "Cell-free culture medium, blue autofluorescence 405/460 nm; series mostly up to 91.3 µM", "outline": "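Compound (23 nL) or DMSO pinned into cell-free MEM with 10% FBS; blue fluorescence read at 405/460 nm excitation/emission, expressed as auto-fluorescence equivalency to triamterene.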"}
{"smiles": "COC(=O)NC(=S)Nc1ccccc1NC(=S)NC(=O)OC", "outcome": "inactive"}
{"smiles": "CCCCCOC(=O)c1ccccc1C(=O)OCCCCC", "outcome": "inactive"}
{"smiles": "CC(C)OC(=O)Nc1ccccc1", "outcome": "inactive"}
{"smiles": "C#CC(C)(C)NC(=O)c1cc(Cl)cc(Cl)c1", "outcome": "inactive"}
{"smiles": "CC(C)C1(C)N=C(c2nc3ccccc3cc2C(=O)O)NC1=O", "note": "(stereo not given)", "outcome": "inactive"}
{"smiles": "Clc1ccc(Cl)cc1", "outcome": "inactive"}
{"smiles": "C=C(C)CCl", "outcome": "inactive"}
{"smiles": "CC(C)(Cl)Cl", "outcome": "inactive"}
{"smiles": "O=S(=O)(c1ccc(O)cc1)c1ccc(O)cc1", "outcome": "inactive"}
{"smiles": "Oc1ccccc1Cl", "outcome": "inactive"}
{"smiles": "O=NN1CCCCCCC1", "outcome": "inactive"}
{"smiles": "Cc1cc(-c2cc(C)c(N)c(C)c2)cc(C)c1N", "outcome": "inactive"}
{"smiles": "CN(C)N=O", "outcome": "inactive"}
{"smiles": "CCCC1COC(Cn2cncn2)(c2ccc(Cl)cc2Cl)O1", "note": "(stereo not given)", "outcome": "inactive"}
{"smiles": "BrCCBr", "outcome": "inactive"}
{"smiles": "Nc1ccc(Cc2ccc(N)cc2)cc1", "outcome": "inactive"}
{"smiles": "CCCCCCCCCCCC#N", "outcome": "inactive"}
{"smiles": "COP(N)(=O)SC", "note": "(stereo not given)", "outcome": "inactive"}
{"smiles": "CCC12COCN1COC2", "outcome": "inactive"}
{"smiles": "O=[N+]([O-])c1ccc([As](=O)(O)O)cc1", "outcome": "inactive"}
{"smiles": "CC(C)(C)C(O)(CCc1ccc(Cl)cc1)Cn1cncn1", "note": "(stereo not given)", "outcome": "inactive"}
{"smiles": "O=C(O)c1ccccn1", "outcome": "inactive"}
{"smiles": "Cn1cc(-c2ccccc2)c(=O)c(-c2cccc(C(F)(F)F)c2)c1", "outcome": "inactive"}
{"smiles": "CC(NC(C)(C)C)C(=O)c1cccc(Cl)c1", "note": "(stereo not given)", "outcome": "inactive"}
{"smiles": "CN=C=S", "outcome": "inactive"}
{"smiles": "CCN(CC)c1ccccc1", "outcome": "inactive"}
{"smiles": "c1cc2c3c(cccc3c1)CC2", "outcome": "inactive"}
{"smiles": "CCC[N+](=O)[O-]", "outcome": "inactive"}
{"smiles": "CCOP(=S)(OCC)SCCSCC", "outcome": "inactive"}
{"smiles": "CCN(CC)CCO", "outcome": "inactive"}
{"smiles": "CCCN(CCC)N=O", "outcome": "inactive"}
{"smiles": "c1ccc(OP(Oc2ccccc2)Oc2ccccc2)cc1", "outcome": "inactive"}
{"smiles": "c1ccc(-c2ccccc2)cc1", "outcome": "inactive"}
{"smiles": "Nc1ccccc1C(=O)O", "outcome": "inactive"}
{"smiles": "CCOP(OCC)OCC", "outcome": "inactive"}
{"smiles": "ClCc1cccnc1", "outcome": "inactive"}
{"smiles": "NCC(O)c1ccc(O)cc1", "note": "(stereo not given)", "outcome": "inactive"}
